Laboratory results taken from the supplement of paper PMC9897528.

Test system: Scedosporium aurantiacum CBS 136046
Experiment: growth inhibition relative to DMSO control (OD600); higher = more antifungal activity, active = 80 or more; extreme values may be limits of the assay
Conditions: 5 µM; 72 h; 37 °C
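Further: conidia screened in RPMI 1640 medium under 5% CO2, growth read by spectrophotometer, medium with 0.5% DMSO serving as the untreated reference.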

Growth inhibition, inactive:
O=C(Nc1ccccc1)N(Cc1cc(Br)ccc1O)c1ccc(F)cc1 40.7%
Clc1ccc(Cn2c(CN3CCCC3)nc3ccccc32)cc1 15.5%
NC(=O)c1[nH]c2ccc(S(N)(=O)=O)cc2c1-c1ccccc1 34.5%
O=C(NCc1ccc(F)cc1)c1c(O)c2ncccc2[nH]c1=O 2.42%
N=c1n(CCN2CCCCC2)c2ccccc2n1CC(O)COc1ccc(Cl)cc1Cl (centres undefined) 25.3%
Cc1ccccc1NC(=O)Nc1cccc([N+](=O)[O-])c1 12.4%
O=C(O)CCNC(=O)c1ccccc1 36.7%
Cn1cncc1[C@@](N)(c1ccc(Cl)cc1)c1ccc2c(c1)c(-c1cccc(Cl)c1)cc(=O)n2C 11.3%
Cc1onc(-c2ccccc2Cl)c1C(=O)N[C@@H]1C(=O)N2[C@@H]1SC(C)(C)[C@@H]2C(=O)O 0.0225%
CN(C)CCCOc1ccc(-c2ccc3ncc4c(c3c2)n(C2CCOCC2)c(=O)n4C)cn1 3.43%
C[C@@H](O)[C@H](N)C(=O)NS(=O)(=O)c1cccc(-c2ccc3[nH]ncc3c2)c1 21%
Cc1ccc(C)c(OCCCCCCN2C[C@H](O)[C@@H](O)[C@H](O)[C@H]2CO)c1 15.9%
CO/N=C(\C(=O)N[C@@H]1C(=O)N2C(C(=O)OCOC(=O)C(C)(C)C)=C(/C=C\c3scnc3C)CS[C@H]12)c1csc(N)n1 0%
Nc1cccc(-c2nc(N)nc(NC3Cc4ccccc4C3)n2)c1 21.5%
